Experiment [1] concerns Epidermal growth factor receptor (Homo sapiens), P00533 [T790M]. Particulars: at 1 µM.
In experiment [2] the test system is Epidermal growth factor receptor (Homo sapiens), P00533 [L858R,T790M]. To be noted: at 0.1 µM.
Experiment [3] shares this test system. To be noted: at 1 µM.
Experiment [4] deals with Ephrin type-A receptor 2 (Homo sapiens) (UniProt P29317). Particulars: at 0.1 µM.
For experiment [5] the target is unchanged. To be noted: at 1 µM.
In experiment [6] the target is T1, Ephrin type-A receptor 3 (Homo sapiens) (UniProt P29320).
T1 sequence (whole entry): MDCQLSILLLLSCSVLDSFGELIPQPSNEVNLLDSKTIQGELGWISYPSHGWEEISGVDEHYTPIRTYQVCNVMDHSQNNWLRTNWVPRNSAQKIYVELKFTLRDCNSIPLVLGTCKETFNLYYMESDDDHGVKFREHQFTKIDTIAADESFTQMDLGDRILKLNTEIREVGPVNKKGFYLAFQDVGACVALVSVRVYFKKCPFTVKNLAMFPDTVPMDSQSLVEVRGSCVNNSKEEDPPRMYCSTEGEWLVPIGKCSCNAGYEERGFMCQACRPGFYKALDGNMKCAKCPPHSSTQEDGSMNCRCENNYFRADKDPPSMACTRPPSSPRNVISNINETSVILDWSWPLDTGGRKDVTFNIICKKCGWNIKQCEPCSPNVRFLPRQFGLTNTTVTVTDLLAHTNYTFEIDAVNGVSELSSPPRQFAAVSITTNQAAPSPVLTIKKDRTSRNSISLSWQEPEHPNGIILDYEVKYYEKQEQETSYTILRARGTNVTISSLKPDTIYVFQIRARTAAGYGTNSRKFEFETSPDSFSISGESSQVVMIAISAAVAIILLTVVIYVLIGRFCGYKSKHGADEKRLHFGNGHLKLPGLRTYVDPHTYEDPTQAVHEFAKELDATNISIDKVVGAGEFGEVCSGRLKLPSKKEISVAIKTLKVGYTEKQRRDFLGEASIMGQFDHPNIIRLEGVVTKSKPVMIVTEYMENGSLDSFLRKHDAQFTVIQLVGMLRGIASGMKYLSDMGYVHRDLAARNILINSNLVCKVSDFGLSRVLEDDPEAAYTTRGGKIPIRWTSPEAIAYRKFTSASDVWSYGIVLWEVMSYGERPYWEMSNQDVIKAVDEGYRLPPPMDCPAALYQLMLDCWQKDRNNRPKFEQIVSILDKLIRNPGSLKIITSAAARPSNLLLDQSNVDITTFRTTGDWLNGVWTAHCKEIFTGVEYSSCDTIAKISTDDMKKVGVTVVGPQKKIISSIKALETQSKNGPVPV
Particulars: at 0.1 µM.

In experiment [7] the target is T1, Ephrin type-A receptor 3 (Homo sapiens). To be noted: at 1 µM.
Experiment [8] addresses Ephrin type-A receptor 4 (Homo sapiens) (UniProt P54764). Particulars: at 0.1 µM.
Experiment [9] has the same target. To be noted: at 1 µM.
Experiment [10] has as its target T2, Ephrin type-B receptor 2 (Homo sapiens) (UniProt P29323).
T2 sequence (whole entry): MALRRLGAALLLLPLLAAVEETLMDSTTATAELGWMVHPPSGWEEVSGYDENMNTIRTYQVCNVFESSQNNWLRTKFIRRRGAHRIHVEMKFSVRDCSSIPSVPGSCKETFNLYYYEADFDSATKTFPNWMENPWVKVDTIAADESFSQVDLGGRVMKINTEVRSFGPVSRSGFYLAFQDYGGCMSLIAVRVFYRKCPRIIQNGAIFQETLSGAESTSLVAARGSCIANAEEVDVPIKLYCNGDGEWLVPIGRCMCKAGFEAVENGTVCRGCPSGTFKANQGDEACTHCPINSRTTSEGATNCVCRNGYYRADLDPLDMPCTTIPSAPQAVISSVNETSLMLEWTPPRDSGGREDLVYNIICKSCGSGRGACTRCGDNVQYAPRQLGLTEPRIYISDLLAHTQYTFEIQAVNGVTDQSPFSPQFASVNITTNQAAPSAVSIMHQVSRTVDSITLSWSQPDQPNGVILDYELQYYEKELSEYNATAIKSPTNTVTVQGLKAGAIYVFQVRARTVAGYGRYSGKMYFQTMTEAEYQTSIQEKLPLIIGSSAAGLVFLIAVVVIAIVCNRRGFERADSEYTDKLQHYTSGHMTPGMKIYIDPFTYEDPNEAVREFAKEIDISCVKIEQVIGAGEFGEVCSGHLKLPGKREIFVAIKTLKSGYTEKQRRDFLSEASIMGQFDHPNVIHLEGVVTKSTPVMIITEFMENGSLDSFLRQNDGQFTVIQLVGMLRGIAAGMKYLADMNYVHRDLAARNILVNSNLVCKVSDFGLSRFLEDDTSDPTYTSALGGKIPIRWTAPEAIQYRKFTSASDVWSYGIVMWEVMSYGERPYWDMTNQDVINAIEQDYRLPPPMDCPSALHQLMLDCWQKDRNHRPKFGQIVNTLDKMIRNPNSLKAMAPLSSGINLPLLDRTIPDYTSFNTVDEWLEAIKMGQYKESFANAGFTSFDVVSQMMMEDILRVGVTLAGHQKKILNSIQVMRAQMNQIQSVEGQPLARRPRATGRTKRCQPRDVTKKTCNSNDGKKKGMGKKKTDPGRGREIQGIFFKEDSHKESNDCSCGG
Particulars: at 0.1 µM.

Experiment [11] has as its target T2, Ephrin type-B receptor 2 (Homo sapiens). To be noted: at 1 µM.
Experiment [12] deals with T3, Ephrin type-B receptor 3 (Homo sapiens) (UniProt P54753).
T3 sequence (whole entry): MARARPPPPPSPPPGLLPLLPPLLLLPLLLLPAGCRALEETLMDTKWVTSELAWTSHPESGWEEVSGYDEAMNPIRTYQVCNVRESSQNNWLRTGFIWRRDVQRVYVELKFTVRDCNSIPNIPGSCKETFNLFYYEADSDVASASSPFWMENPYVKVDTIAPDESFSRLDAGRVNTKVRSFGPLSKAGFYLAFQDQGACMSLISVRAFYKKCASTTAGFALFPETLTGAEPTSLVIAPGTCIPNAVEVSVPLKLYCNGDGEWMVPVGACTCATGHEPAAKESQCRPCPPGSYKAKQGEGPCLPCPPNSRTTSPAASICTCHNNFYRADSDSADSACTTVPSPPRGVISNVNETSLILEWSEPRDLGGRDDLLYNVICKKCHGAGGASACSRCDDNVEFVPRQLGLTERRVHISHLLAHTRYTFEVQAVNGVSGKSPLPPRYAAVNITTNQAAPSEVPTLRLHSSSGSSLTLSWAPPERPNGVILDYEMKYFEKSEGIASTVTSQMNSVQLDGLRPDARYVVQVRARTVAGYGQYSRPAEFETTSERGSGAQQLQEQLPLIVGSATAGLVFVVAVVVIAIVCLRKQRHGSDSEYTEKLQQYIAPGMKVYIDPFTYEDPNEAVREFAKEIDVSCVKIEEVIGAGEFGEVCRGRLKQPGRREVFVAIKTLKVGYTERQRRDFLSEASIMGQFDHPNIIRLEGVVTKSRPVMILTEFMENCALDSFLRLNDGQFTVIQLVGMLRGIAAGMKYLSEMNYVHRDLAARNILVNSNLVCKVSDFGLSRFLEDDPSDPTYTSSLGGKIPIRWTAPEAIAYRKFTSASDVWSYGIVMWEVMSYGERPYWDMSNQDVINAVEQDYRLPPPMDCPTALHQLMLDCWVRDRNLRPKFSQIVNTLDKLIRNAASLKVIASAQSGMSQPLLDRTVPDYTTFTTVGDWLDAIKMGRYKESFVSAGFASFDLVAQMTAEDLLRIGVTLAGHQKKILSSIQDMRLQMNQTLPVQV
To be noted: at 0.1 µM.

Experiment [13] has as its target T3, Ephrin type-B receptor 3 (Homo sapiens). Particulars: at 1 µM.
Experiment [14] concerns the target T4, Ephrin type-B receptor 4 (Homo sapiens) (UniProt P54760).
T4 sequence (whole entry): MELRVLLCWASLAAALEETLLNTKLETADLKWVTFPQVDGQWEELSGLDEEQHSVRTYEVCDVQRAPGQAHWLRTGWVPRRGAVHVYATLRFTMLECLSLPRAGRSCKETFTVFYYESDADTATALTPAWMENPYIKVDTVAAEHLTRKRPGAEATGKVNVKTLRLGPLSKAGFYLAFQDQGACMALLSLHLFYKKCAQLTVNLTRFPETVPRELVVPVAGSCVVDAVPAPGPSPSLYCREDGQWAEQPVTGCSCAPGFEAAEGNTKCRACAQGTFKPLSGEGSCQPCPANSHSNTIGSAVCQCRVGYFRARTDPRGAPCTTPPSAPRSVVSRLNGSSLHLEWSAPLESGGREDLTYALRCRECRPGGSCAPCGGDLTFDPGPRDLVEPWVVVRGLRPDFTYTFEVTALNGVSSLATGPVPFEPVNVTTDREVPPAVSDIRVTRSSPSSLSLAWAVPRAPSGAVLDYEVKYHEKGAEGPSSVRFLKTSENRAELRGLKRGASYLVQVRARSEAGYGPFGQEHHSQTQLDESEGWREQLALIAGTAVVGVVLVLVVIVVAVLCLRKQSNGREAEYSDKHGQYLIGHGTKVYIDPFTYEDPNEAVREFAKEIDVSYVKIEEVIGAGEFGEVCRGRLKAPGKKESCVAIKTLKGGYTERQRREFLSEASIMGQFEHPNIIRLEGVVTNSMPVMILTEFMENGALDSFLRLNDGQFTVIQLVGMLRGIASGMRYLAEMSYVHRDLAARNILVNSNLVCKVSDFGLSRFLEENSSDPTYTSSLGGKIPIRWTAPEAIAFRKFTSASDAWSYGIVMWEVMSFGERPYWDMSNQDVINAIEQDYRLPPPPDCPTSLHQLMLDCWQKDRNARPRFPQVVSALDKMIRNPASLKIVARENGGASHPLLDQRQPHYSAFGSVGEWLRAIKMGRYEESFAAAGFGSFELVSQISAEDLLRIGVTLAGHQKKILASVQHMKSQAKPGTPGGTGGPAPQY
To be noted: at 0.1 µM.

Experiment [15] deals with T4, Ephrin type-B receptor 4 (Homo sapiens). To be noted: at 1 µM.
In experiment [16] the target is Receptor tyrosine-protein kinase erbB-2 (Homo sapiens) (UniProt P04626). To be noted: at 0.1 µM.
Chain of Receptor tyrosine-protein kinase erbB-2 (Homo sapiens) (P04626 whole entry): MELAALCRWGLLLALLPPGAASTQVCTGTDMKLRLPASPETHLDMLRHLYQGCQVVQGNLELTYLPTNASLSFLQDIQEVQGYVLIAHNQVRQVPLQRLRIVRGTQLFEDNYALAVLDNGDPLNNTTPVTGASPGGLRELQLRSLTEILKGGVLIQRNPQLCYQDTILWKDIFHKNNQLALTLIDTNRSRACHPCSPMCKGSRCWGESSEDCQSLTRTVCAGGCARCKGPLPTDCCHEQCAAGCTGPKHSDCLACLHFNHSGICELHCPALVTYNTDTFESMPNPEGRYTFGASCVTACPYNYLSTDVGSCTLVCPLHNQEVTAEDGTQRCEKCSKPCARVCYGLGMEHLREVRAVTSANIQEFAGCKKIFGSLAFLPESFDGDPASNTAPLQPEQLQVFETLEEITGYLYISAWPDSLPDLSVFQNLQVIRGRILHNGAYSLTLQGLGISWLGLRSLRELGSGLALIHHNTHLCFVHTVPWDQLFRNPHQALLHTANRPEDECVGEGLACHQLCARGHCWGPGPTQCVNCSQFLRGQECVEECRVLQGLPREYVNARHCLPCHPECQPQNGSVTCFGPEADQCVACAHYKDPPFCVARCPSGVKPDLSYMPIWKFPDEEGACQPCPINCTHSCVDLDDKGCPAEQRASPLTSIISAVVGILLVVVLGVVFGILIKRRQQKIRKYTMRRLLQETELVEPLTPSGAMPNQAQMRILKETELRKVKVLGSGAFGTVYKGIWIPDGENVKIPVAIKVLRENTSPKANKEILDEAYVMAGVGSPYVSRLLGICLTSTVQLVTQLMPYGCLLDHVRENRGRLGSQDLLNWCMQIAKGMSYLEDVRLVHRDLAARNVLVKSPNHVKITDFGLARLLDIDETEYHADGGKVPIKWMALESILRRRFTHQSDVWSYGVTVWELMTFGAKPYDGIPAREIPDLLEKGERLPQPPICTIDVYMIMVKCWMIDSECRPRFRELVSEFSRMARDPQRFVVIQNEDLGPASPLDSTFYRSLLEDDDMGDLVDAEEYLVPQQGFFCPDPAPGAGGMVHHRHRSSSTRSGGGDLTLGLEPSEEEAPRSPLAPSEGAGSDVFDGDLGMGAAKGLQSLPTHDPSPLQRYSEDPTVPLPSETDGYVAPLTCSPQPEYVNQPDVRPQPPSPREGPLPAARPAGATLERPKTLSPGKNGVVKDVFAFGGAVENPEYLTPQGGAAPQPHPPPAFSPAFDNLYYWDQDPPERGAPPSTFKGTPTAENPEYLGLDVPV
For experiment [17] the target is unchanged. Particulars: at 1 µM.
Experiment [18] concerns the target Receptor tyrosine-protein kinase erbB-4 (Homo sapiens) (UniProt Q15303). Particulars: at 0.1 µM.
Experiment [19] shares this target. To be noted: at 1 µM.
Experiment [20] deals with Tyrosine-protein kinase Fer (Homo sapiens) (UniProt P16591). To be noted: at 0.1 µM.

SMILES strings stand for the structures.

Chain of Epidermal growth factor receptor (Homo sapiens), P00533 [T790M] (P00533 whole entry T790M): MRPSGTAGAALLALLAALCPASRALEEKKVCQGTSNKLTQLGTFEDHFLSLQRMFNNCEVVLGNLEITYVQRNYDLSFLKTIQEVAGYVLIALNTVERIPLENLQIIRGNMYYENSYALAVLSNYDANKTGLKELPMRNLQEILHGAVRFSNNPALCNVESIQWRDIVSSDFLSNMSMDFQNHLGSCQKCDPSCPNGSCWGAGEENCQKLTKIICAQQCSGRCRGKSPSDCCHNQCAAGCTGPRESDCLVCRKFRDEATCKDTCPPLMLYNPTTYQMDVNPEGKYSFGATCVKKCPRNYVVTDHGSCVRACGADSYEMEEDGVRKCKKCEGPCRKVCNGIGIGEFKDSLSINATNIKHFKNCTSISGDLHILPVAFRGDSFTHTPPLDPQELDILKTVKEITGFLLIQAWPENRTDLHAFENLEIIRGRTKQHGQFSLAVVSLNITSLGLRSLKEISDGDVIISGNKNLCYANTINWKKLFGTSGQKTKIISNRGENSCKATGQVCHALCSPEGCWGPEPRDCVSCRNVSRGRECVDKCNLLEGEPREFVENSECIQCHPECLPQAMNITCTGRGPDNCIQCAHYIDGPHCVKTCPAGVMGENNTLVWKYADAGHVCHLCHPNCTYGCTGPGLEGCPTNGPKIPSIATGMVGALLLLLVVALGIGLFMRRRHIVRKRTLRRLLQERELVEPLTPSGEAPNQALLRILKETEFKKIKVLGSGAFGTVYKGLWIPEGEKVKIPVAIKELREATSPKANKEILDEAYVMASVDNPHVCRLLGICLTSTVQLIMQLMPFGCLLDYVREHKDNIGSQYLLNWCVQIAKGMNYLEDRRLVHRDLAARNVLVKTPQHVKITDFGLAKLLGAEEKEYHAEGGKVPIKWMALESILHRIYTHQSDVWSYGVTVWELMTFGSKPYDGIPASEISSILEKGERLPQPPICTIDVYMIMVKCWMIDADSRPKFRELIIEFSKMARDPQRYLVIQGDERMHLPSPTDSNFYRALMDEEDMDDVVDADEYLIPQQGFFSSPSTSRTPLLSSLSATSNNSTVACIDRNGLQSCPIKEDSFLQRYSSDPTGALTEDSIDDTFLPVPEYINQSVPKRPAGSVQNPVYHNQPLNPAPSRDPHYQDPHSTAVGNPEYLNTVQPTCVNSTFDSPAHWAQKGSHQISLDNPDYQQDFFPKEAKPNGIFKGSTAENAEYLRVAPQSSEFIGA
Chain of Epidermal growth factor receptor (Homo sapiens), P00533 [L858R,T790M] (P00533 whole entry T790M/L858R, looked up): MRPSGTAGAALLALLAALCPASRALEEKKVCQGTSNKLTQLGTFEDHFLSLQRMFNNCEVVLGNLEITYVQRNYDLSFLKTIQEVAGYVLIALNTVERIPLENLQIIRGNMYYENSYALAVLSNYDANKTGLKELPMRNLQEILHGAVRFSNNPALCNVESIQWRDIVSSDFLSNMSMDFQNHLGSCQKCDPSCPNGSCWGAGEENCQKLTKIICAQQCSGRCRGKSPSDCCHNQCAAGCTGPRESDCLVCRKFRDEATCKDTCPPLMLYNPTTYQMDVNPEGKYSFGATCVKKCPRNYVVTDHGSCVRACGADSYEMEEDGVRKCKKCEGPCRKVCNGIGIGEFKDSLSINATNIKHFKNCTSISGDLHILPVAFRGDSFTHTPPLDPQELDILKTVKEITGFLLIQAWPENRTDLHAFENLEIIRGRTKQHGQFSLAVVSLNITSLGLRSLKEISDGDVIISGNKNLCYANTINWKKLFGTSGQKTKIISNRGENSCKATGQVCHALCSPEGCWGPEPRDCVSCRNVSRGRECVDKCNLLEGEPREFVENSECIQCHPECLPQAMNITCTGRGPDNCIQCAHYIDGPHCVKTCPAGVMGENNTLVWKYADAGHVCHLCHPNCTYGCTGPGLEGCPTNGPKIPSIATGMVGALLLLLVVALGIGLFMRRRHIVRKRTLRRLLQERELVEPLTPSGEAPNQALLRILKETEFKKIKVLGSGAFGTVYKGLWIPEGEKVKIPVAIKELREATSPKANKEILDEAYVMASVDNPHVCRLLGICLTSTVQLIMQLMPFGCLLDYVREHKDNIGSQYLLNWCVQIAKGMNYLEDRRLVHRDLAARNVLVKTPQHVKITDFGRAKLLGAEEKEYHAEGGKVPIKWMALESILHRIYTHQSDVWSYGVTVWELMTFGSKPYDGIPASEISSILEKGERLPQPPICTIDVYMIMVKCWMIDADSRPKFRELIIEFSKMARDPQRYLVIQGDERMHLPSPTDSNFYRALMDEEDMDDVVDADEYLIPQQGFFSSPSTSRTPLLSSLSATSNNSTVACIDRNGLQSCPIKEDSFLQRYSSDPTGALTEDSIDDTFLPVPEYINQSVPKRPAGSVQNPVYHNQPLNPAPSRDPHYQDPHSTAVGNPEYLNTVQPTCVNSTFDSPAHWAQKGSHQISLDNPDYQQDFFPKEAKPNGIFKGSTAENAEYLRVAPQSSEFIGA
Chain of Ephrin type-A receptor 2 (Homo sapiens) (P29317 whole entry): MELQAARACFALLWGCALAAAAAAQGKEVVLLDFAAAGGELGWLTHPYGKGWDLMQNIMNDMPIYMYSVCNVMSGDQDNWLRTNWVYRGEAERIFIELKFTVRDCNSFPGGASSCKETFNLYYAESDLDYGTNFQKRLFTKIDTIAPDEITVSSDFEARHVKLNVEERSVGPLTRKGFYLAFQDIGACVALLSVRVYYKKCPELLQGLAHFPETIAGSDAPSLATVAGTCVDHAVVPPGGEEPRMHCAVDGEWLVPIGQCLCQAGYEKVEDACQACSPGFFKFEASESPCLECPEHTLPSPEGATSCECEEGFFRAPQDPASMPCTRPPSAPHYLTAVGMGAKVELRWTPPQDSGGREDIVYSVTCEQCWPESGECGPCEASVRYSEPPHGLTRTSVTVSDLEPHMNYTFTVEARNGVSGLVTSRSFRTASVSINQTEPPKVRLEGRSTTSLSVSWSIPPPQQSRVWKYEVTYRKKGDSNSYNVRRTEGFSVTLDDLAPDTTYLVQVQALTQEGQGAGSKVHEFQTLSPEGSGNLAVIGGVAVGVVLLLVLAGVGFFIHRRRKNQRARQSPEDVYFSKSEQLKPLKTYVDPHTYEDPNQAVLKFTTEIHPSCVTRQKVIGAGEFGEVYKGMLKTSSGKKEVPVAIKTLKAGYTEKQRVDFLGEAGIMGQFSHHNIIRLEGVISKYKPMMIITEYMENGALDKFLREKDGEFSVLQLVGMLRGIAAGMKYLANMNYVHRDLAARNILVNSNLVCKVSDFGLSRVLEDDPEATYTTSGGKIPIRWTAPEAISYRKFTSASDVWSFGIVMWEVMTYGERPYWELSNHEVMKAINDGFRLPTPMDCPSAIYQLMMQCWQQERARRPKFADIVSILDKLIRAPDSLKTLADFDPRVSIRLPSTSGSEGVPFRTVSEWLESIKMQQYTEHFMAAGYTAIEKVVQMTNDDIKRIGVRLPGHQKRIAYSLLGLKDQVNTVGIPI

As usually defined, the inhibition is the change of the read-out against control, counted positive when it falls. As to `O=S(=O)(CCOCc1ccc(-c2ccc3ncnc(Nc4ccc(OCc5cccc(F)c5)c(Cl)c4)c3c2)o1)c1ccccc1`, the inhibition in experiment [1] was 2.25%; in [2], -3.02%; in experiment [3], 1.89%; in experiment [4], -3.01%; in experiment [5], -2.3%; in [6], -1.7%. For the same molecule, the inhibition in [7] was 0.9%; in [8] it was 2.2%; in experiment [9], 5.8%; in [10] it was 8%; in experiment [11], 6.76%; in experiment [12] it was -0.47%. The inhibition in experiment [13] came out at 3.29%; in experiment [14] it was 1.15%; in experiment [15], 1.36%; in [16], 11.6%; in experiment [17] it was 69.8%; in [18] it was 27.5%. The inhibition in experiment [19] was 82.6%; in [20], -3.62%.

`Cc1ccc2c(-c3ccnc(Nc4ccc5c(c4)OCCO5)n3)c(-c3ccc(C(F)(F)F)cc3)nn2n1`: the inhibition was found to be 1.14% in experiment [1]; 2.01% in experiment [2]; 2.06% in experiment [3]; 2.03% in experiment [4]; 0.72% in [5]; 1.81% in [6]. Also, the inhibition was 0% in [7]; 1.21% in experiment [8]; 3.57% in experiment [9]; -7.93% in experiment [10]; 1.37% in [11]; -0.21% in [12]. The inhibition in experiment [13] is 2.22%; in [14] it was -1.12%; in [15], 1.46%; in experiment [16] it was 2.13%; in experiment [17], 4.1%; in experiment [18] it was 3.46%. The inhibition was found to be 16.3% in experiment [19] and 0.5% in experiment [20].

Consider `COc1cccc(-n2nc(C)c3c(N/N=C(\C)c4ccncc4)ncnc32)c1`, for which the inhibition in experiment [1] was -1.56%; in experiment [2], -0.53%; in experiment [3], -1.32%; in experiment [4] it was -1.68%; in experiment [5], -1.94%; in [6], -0.57%. The inhibition came out at 2.37% in experiment [7]; 3.69% in experiment [8]; 6.36% in experiment [9]; 2.52% in [10]; 3.31% in experiment [11]; 1.98% in [12]. The inhibition worked out at 0.96% in experiment [13]; 0.44% in experiment [14]; 1.01% in experiment [15]; 0.07% in experiment [16]; 2.47% in experiment [17]; 0.79% in [18]. For the same molecule, the inhibition was -0.06% in experiment [19] and 1.02% in experiment [20].

Consider `CCn1c(-c2nonc2N)nc2c(C#CC(C)(C)O)nc(OCCNC)cc21`, for which the inhibition in experiment [1] was 1.6%; in experiment [2], -1.42%; in experiment [3], 0.02%; in experiment [4], 0.18%; in experiment [5], -0.52%; in experiment [6], 1.69%. The inhibition in [7] was 3.22%; in experiment [8], 4%; in experiment [9] it was 8.24%; in [10], 8.92%; in experiment [11], 8.26%; in experiment [12] it was -3.04%. For the same molecule, the inhibition in experiment [13] is 4%; in experiment [14], 2.31%; in experiment [15] it was 2.13%; in experiment [16] it was 0.68%; in [17], 3.83%; in experiment [18], 4.11%. The inhibition in experiment [19] was 7.02%; in [20], -0.15%.

The values above are taken from ChEMBL document CHEMBL1961873, “Compounds: GSK PKIS; Assays: Nanosyn kinase panel” (2012).
